Data published in PubChem BioAssay (NCATS).
“And” between values parts separate entries of the source, which are not always exact repeats. Equal values may be shown once. A number with no mark means an inactive call. Records with an inconclusive call do not appear. A call without a number means that no potency is given here. The source made the active and inactive calls. Unless noted, calls come from the whole dose curve; as a rule, active = well fitted curve in the direction sought with a large enough effect; inconclusive = small, poorly fitted or top-dose-only effect, or another doubt; inactive = no such curve, though single readings can be large; an effect the other way counts as inactive or inconclusive.

Columns and labels:
[1] = Cell Viability - Jurkat (AID 426;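 active = dose-dependent loss of cell ATP signal giving a full or clear fitted curve, ranked by lower potency value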; note: potency is the fitted concentration of half-maximal effect); settings: qHTS
Method in brief: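 Jurkat (Clone E6-1) cells, 5000/well in complete medium, exposed to compounds for 40 hr at 37C; intracellular ATP measured by CellTiter-Glo luminescence after 20 min at room temperature. AC50 from Hill fits.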

[2] = Cell Viability - Hek293 (AID 427;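 active = compounds whose dose-response curve shows a full or clear partial loss of cell viability, called from curve shape rather than a numeric limit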;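 note: potency is the fitted concentration of half-maximal effect; cells exposed to compound for 40 hours at 37 °C before reading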); settings: qHTS
Method in brief: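 Luminescent ATP content (CellTiter-Glo, 20 min at room temperature) was measured after a 40 hr, 37 °C compound exposure of HEK293 cells. AC50 values came from Hill-equation fits of qHTS concentration-response data normalized to DMSO and 100 uM tamoxifen.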

[3] = Cell Viability - SK-N-SH (AID 435; calls by dose curve; note: potency is the fitted concentration of half-maximal effect); settings: SK-N-SH neuroblastoma cell viability qHTS
Method in brief: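 qHTS cytotoxicity: CellTiter-Glo ATP luminescence after 40 h compound exposure of human neuroblastoma SK-N-SH cells at 37 °C. AC50 derived by Hill-equation fitting, with DMSO as basal and 100 uM tamoxifen as full inhibition.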

[4] = Cell Viability - NIH 3T3 (AID 541); settings: NIH 3T3 cell viability, qHTS; activity change, negative = cytotoxicity: at 92.2 µM (top of the series); note: nearly all actives have a fitted effect of over 25% in size; note: potency is the fitted concentration of half-maximal effect
Method in brief: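 Mouse NIH 3T3 fibroblasts, 1000 cells/well, rested 5 hr at 37 °C, then exposed to compound for 40 hr at 37 °C in complete medium. Viability read as intracellular ATP by CellTiter-Glo luminescence; AC50 from Hill-equation fits of concentration-response data.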

[5] = Cell Viability - HUV-EC-C (AID 542); settings: HUV-EC-C endothelial cell viability, qHTS; series mostly up to 92.2 µM; note: nearly all actives have a fitted effect of over 35% in size; note: potency is the fitted concentration of half-maximal effect
Method in brief: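 HUV-EC-C human vascular endothelial cells, 1000/well, exposed to compound for 40 hr at 37 °C in complete medium. Intracellular ATP was read by CellTiter-Glo luminescence. AC50 came from Hill-equation fits of concentration-response data.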

[6] = Cell Viability - H-4-II-E (AID 543); settings: H-4-II-E rat hepatoma viability; series mostly up to 92.2 µM; note: nearly all actives have a fitted effect of over 35% in size; note: potency is the fitted concentration of half-maximal effect
Method in brief: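 Rat hepatoma H-4-II-E cells, 1500 per well, treated 40 h at 37 °C in complete medium. Cellular ATP read by CellTiter-Glo luminescence; AC50 from Hill fits of concentration-response.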

[7] = Cell Viability - SH-SY5Y (AID 544); settings: SH-SY5Y neuroblastoma cell viability; viability change, negative = cytotoxic: at 92.2 µM (top of the series); note: nearly all actives have a fitted effect of over 55% in size; note: potency is the fitted concentration of half-maximal effect
Method in brief: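 SH-SY5Y human neuroblastoma cells (1500/well) incubated 5 h, then compound-treated 40 h at 37 °C in complete medium. Viability read as intracellular ATP by CellTiter-Glo luminescence after 20 min; AC50 from Hill-equation fits of qHTS concentration-response.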

[8] = Cell Viability - Renal Proximal Tubule (AID 545); settings: renal proximal tubule cells viability; activity change, negative = cytotoxicity: at 91.7 µM (top of the series) unless noted; note: nearly all actives have a fitted effect of over 40% in size; note: potency is the fitted concentration of half-maximal effect
Method in brief: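 Viability taken as intracellular ATP (CellTiter-Glo luminescence) after 40 hr, 37 °C compound treatment of primary proximal tubule cells from rat kidney, 1000 cells/well; Hill-equation fits of qHTS concentration-response data gave AC50.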

[9] = Cell Viability - Mesenchymal (AID 546); settings: mesenchymal cells viability, qHTS; activity change, negative = cytotoxicity: at 91.7 µM (top of the series);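 note: cells exposed to compound for 40 hours before reading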; note: potency is the fitted concentration of half-maximal effect
Method in brief: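 AC50 values reflect the drop in intracellular ATP in a human kidney mesenchymal line derived from normal glomeruli. Treatment lasts 40 hr at 37 °C in complete medium, and the signal comes from CellTiter-Glo luminescence.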

[10] = Cellular Toxicity (caspase-3) HUV-EC-C (AID 656); settings: HUV-EC-C cells, caspase-3 activation (apoptosis), vehicle = 0, 100 µM tamoxifen = 100%; series mostly up to 92.2 µM
Method in brief: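 Luminescent Caspase-Glo 3/7 readout after 16 h, 37 °C compound exposure of HUV-EC-C endothelial cells, 1000 per well, complete medium. AC50 derived by Hill fitting, with DMSO as baseline and 100 uM tamoxifen as full activation.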

[11] = Cellular Toxicity (caspase-3) MRC-5 (AID 659); settings: MRC-5 cells, luminescence, normalized: DMSO 0%, 10 µM staurosporine 100%; series mostly up to 91.7 µM
Method in brief: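 Concentration-dependent caspase 3/7 activation is measured in human normal lung fibroblasts (MRC-5) following 16-hour treatment. AC50 values come from standard Hill-equation modeling of luminescence normalized to DMSO and 10 uM staurosporine.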

[12] = Cellular Toxicity (caspase-3) Hek293 (AID 664); settings: HEK293 caspase-3 activation, DMSO = 0%, 100 µM tamoxifen = 100%; at 92.2 µM (top of the series);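 note: cells exposed to compound for 16 h at 37 °C before readout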
Method in brief: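 HEK293 cells in complete medium treated 16 h at 37 °C, then Caspase-Glo 3/7 luminescence read after 20 min at room temperature. Normalized to DMSO and 100 uM tamoxifen; AC50 from Hill fit of concentration-response.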

[13] = Cellular Toxicity (caspase-3) N2a (AID 665); settings: N2a cells, luminescence, normalized: DMSO 0%, 10 µM staurosporine 100%; series mostly up to 92.2 µM;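 note: compound exposure lasted 16 h at 37 °C before readout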
Method in brief: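 Mouse N2a neuroblastoma cells, 1500 per well, treated 16 h at 37 °C in complete medium; caspase-3/7 activity by Caspase-Glo luminescence after 1 h. Normalized to DMSO and 10 uM staurosporine; AC50 from Hill fits.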

[14] = Cellular Toxicity (caspase-3) NIH 3T3 (AID 666); settings: NIH 3T3 caspase-3 activation, apoptosis/toxicity, 0% DMSO, 100% is 100 µM tamoxifen; series mostly up to 92.2 µM;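 note: caspase signal read after 16 h compound exposure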
Method in brief: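 Mouse NIH 3T3 fibroblasts (1000/well) treated 16 h at 37 C; caspase-3/7 activity measured by Caspase-Glo 3/7 luminescence after 20 min. Normalized to DMSO and 100 uM tamoxifen; AC50 from Hill fits.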

[15] = Cell Viability - LYMP1-003 - Assay at 24 hr (AID 963); settings: LYMP1-003 lymphoblastoid cell viability; series mostly up to 92.2 µM; note: potency is the fitted concentration of half-maximal effect
Method in brief: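 Human lymphoblastoid LYMP1-003 cells, 2500/well, treated 24 h at 37 C in complete medium. Viability read as intracellular ATP by CellTiter-Glo luminescence after 30 min at room temperature; AC50 from Hill-equation fits of qHTS concentration-response.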

[16] = Cell Viability - LYMP2-019 (AID 973); settings: LYMP2-019 lymphoblastoid cell line viability; series mostly up to 92.2 µM; note: nearly all actives have a fitted effect of over 55% in size; note: potency is the fitted concentration of half-maximal effect
Method in brief: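 Human lymphoblastoid LYMP2-019 cells (2500/well) preincubated 5 h at 37 C, then treated 24 h at 37 C in complete medium. Viability by CellTiter-Glo ATP luminescence after 30 min at room temperature; AC50 from Hill fits.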

[17] = Cell Viability - LYMP2-018 (AID 985); settings: LYMP2-018 lymphoblastoid cells, viability (qHTS); series mostly up to 92.2 µM;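 note: compound exposure lasted 24 hr at 37 °C; nearly all actives have a fitted effect of over 50% in size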; note: potency is the fitted concentration of half-maximal effect
Method in brief: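 Human lymphoblastoid LYMP2-018 cells, 2500/well, settled 5 hr at 37 C then exposed to compound 24 hr at 37 C; intracellular ATP measured by CellTiter-Glo luminescence. AC50 from Hill-equation concentration-response fits.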

[18] = molecular target: Tumor necrosis factor (Homo sapiens) (UniProt P01375); test: qHTS assay to identify small molecules that stimulate Tumor Necrosis Factor-alpha (TNF-alpha) secretion (AID 651757; active = well fitted curve in the direction sought with a large enough effect in the signal ratio; the % refers to the signal ratio); settings: Human cells, HTRF 665/615 ratio; series mostly up to 92.2 µM
Method in brief: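 THP-1 cells (3000/well) exposed to compounds 17 hrs at 37 C. Secreted TNF-alpha detected by HTRF with cryptate- and XL665-labeled anti-TNF-alpha antibodies after 3 hr at room temperature.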

[19] = molecular target: Peroxisome proliferator-activated receptor alpha (Homo sapiens) (UniProt Q07869); test: qHTS assay for small molecule agonists of the peroxisome proliferator-activated receptor alpha (PPARalpha) signaling pathway (AID 651778); settings: PathHunter PPARalpha complementation, chemiluminescence, 6 h; max response: active compounds read high
Method in brief: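 Chemiluminescence from complemented enzyme reported PPARalpha activation in cells after 6 hr of compound treatment at 37 C. The detection reagent was incubated for 60 min at room temperature, and compounds were scored as agonists.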

[20] = qHTS assay for cell viability of HEK293 cells (AID 743288); settings: ATP luminescence (CellTiter-Glo), 18 h; max response: active compounds read low; note: nearly all actives have a fitted effect of over 50% in size; note: potency is the fitted concentration of half-maximal effect
Method in brief: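 Total intracellular ATP, measured with a luciferase-coupled reagent, indicates the number of viable HEK293 cells. Exposure to test chemicals lasts 18 h at 37 C in 1,536-well format at 2,000 cells/well.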

Sequence of Tumor necrosis factor (Homo sapiens) (P01375 whole entry, looked up): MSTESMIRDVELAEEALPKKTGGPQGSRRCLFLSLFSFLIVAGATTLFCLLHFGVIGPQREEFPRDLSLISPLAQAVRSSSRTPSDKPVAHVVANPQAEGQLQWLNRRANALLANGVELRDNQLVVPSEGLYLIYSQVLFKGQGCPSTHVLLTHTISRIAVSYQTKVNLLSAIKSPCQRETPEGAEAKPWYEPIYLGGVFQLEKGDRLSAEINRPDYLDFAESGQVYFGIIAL
Sequence of Peroxisome proliferator-activated receptor alpha (Homo sapiens) (Q07869 whole entry, looked up): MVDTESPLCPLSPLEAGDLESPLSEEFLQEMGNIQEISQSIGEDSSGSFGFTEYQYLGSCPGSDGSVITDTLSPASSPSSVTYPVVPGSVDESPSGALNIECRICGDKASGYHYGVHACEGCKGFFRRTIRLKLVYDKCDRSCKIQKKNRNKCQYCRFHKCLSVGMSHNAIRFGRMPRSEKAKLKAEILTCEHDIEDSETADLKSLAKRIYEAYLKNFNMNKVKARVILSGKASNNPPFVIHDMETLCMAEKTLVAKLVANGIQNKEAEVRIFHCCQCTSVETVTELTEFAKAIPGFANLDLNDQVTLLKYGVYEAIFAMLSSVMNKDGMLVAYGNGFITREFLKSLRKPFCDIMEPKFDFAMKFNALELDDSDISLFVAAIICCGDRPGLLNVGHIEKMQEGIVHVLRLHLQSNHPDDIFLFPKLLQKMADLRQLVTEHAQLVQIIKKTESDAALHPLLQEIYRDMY

Q: With `c1ccc2cc3c(cc2c1)-c1cccc2cccc-3c12` as the molecule, how does the Potency [1] read?
A: Its Potency is over 92 µM.

Q: And the Potency [2]?
A: Its Potency is over 92 µM.

Q: What about the Potency [3] of the same molecule?
A: Its Potency is over 92 µM.

Q: What about the Potency [4] of the same molecule?
A: Its Potency is “inactive”.

Q: And the Potency [5]?
A: The Potency was “inactive”.

Q: And the Potency [6]?
A: The Potency was “inactive”.

Q: And the Potency [7]?
A: The Potency was “inactive”.

Q: What about the Potency [8] of the same molecule?
A: The Potency was “inactive”.

Q: What about the Potency [9] of the same molecule?
A: The Potency was “inactive”.

Q: And the outcome [10]?
A: The outcome was “inactive”.

Q: What about the outcome [11] of the same molecule?
A: Its outcome is “inactive”.

Q: What about the caspase-3 activation [12] of the same molecule?
A: The caspase-3 activation was -1.28%.

Q: And the outcome [13]?
A: Its outcome is “inactive”.

Q: And the outcome [14]?
A: The outcome was “inactive”.

Q: What about the Potency [15] of the same molecule?
A: The Potency was “inactive”.

Q: And the Potency [16]?
A: Its Potency is “inactive”.

Q: And the Potency [17]?
A: The Potency was “inactive”.

Q: And the Potency [18]?
A: Its Potency is “inactive”.

Q: And the max response [19]?
A: The max response was 13.7% and 0.159%.

Q: And the max response [20]?
A: The max response was 4.38% and -18.8%.

Q: What does the source list for `Oc1c(Br)c(Br)c(Br)c(Br)c1Br`?
A: Potency [1]: 39.1 µM (active); Potency [3]: 57 µM; Potency [4]: inactive; Potency [5]: inactive; Potency [6]: 50.1 µM (active); Potency [8]: inactive; Potency [9]: inactive; outcome [10]: inactive; outcome [11]: inactive; outcome [13]: inactive; outcome [14]: inactive; Potency [15]: inactive; Potency [16]: inactive; Potency [17]: inactive; Potency [18]: inactive; max response [19]: 10%; max response [20]: -15.8%

Q: What does the source list for `C#CCO`?
A: Potency [1]: > 92 µM; Potency [2]: > 92 µM; Potency [3]: > 92 µM; Potency [4]: inactive; Potency [5]: inactive; Potency [6]: inactive; Potency [7]: inactive; Potency [8]: inactive; Potency [9]: inactive; outcome [10]: inactive; outcome [11]: inactive; caspase-3 activation [12]: 1.98%; outcome [13]: inactive; outcome [14]: inactive; Potency [15]: inactive; Potency [16]: inactive; Potency [17]: inactive; Potency [18]: inactive; max response [19]: -1.68%; max response [20]: -6.13%

Q: Which Potency [2] does the source give for `Oc1c(Cl)cc(Cl)cc1Cl` here?
A: Its Potency is over 92 µM.

Q: What about the Potency [3] of the same molecule?
A: The Potency was over 92 µM.

Q: And the max response [20]?
A: Its max response is -4.3% and -11%.

Q: What does the source list for `N#CSCSC#N`?
A: Potency [1]: 3.31 µM (active); Potency [2]: 34.5 µM (active); Potency [3]: 14 µM (active); Potency [4]: 10 µM (active); Potency [5]: 25.1 µM (active); Potency [6]: 10 µM (active); Potency [7]: 1 µM (active); Potency [8]: 5.01 µM (active); Potency [9]: 12.6 µM (active); outcome [10]: inactive; caspase-3 activation [12]: -10.2%; outcome [13]: inactive; outcome [14]: inactive; Potency [15]: 25.1 µM (active); Potency [16]: 5.01 µM (active); Potency [17]: 7.94 µM (active); Potency [18]: inactive; max response [19]: -10% and -5.06%; Potency [20]: 28.2 µM (active)

Q: Which Potency [1] does the source give for `FC(F)(F)c1ccc(Cl)cc1` here?
A: Its Potency is over 92 µM.

Q: What about the Potency [2] of the same molecule?
A: The Potency was over 92 µM.

Q: What about the Potency [3] of the same molecule?
A: The Potency was over 92 µM.

Q: What about the Potency [4] of the same molecule?
A: The Potency was “inactive”.

Q: And the Potency [5]?
A: Its Potency is “inactive”.

Q: And the Potency [6]?
A: Its Potency is “inactive”.

Q: And the Potency [7]?
A: The Potency was “inactive”.

Q: What about the Potency [8] of the same molecule?
A: The Potency was “inactive”.

Q: And the Potency [9]?
A: The Potency was “inactive”.

Q: And the outcome [10]?
A: The outcome was “inactive”.

Q: And the outcome [11]?
A: Its outcome is “inactive”.

Q: And the caspase-3 activation [12]?
A: Its caspase-3 activation is 3.4%.

Q: And the outcome [13]?
A: The outcome was “inactive”.

Q: And the outcome [14]?
A: Its outcome is “inactive”.

Q: And the Potency [15]?
A: Its Potency is “inactive”.

Q: What about the Potency [16] of the same molecule?
A: The Potency was “inactive”.

Q: What about the Potency [17] of the same molecule?
A: Its Potency is “inactive”.

Q: What about the Potency [18] of the same molecule?
A: Its Potency is “inactive”.

Q: And the max response [19]?
A: Its max response is 1.19% and -0.788%.

Q: And the max response [20]?
A: Its max response is -1.88% and 4.63%.
